# Paper PMC7862700, “An all-to-all approach to the identification of sequence-specific readers for epigenetic DNA modifications on cytosine”
# Assays:
# Test in all cases: DAPPL (digital affinity profiling via proximity ligation, sequencing); 10 mM Tris-HCl pH 7.5, 50 mM NaCl, 1 mM DTT, 4% glycerol, room temperature, 30 min; GST-TFs on glutathione beads, 16-mer random dsDNA library, 0.1% formaldehyde crosslink after washing; high values mean tight binding
# Conditions in all cases: protein: recombinant; tags: N-terminal GST; dsDNA, one strand shown
# [1] = target: T1, FLI1 (Homo sapiens, UniProt Q01543 1-452)
# T1 sequence: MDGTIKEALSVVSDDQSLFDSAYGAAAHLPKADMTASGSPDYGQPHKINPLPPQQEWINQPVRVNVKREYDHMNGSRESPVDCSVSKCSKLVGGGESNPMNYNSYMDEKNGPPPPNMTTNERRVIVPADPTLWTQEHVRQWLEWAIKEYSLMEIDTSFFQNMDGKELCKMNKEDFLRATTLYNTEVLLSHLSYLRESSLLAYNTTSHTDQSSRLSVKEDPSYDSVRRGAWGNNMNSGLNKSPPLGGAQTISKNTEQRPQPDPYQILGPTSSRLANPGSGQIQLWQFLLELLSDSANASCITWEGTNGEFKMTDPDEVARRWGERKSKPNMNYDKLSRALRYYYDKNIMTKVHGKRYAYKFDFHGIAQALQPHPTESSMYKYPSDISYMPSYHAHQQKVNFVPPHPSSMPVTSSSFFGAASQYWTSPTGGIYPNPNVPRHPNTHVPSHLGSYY
# Summary of the method: (§1)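 Yeast served to express human transcription factors as GST fusions, which were then captured on glutathione beads and labelled with DNA barcodes. Pooled with a tag-only sample, they were incubated with 200 nmole of a 16-mer random double-stranded DNA library for 30 min at room temperature in Tris/NaCl/DTT/glycerol buffer, washed, crosslinked with 0.1% formaldehyde, ligated by proximity, amplified by PCR and sequenced. Dividing each hexamer's read frequency for a factor by its frequency for the tag-only sample gives the binding signal.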
# [2] = target: T2, ELK1 (Homo sapiens, UniProt P19419 1-428)
# T2 sequence: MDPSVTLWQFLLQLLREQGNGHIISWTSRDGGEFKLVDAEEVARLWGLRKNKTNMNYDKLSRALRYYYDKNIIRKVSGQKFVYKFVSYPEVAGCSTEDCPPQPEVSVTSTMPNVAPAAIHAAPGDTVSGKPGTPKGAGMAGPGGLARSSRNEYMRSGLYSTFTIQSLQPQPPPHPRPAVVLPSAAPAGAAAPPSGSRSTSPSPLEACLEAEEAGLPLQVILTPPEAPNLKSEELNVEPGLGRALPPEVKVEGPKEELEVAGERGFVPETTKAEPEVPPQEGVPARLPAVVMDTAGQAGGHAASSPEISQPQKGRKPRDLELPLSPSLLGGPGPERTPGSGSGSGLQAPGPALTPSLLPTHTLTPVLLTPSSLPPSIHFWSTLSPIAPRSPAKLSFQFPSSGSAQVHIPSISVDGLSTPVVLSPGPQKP
# Summary of the method: as §1
# [3] = target: T3, ERG (Homo sapiens, UniProt P11308 1-479)
# T3 sequence: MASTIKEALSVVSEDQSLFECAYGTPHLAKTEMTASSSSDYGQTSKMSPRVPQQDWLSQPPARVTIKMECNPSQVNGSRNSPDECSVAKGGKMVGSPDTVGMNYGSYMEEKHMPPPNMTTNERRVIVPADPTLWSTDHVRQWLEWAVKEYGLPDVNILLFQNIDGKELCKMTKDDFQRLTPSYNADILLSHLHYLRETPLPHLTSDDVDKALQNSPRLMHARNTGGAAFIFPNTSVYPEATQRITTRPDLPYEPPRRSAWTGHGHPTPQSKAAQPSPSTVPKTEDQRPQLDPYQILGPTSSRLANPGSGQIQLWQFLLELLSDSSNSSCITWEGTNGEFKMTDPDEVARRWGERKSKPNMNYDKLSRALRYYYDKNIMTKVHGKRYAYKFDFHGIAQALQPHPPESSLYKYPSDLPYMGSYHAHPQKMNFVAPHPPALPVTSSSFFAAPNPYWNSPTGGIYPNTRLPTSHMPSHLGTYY
# Summary of the method: as §1
# [4] = target: ELF1 (Homo sapiens, UniProt P32519 1-619)
# Sequence of ELF1 (P32519 whole entry): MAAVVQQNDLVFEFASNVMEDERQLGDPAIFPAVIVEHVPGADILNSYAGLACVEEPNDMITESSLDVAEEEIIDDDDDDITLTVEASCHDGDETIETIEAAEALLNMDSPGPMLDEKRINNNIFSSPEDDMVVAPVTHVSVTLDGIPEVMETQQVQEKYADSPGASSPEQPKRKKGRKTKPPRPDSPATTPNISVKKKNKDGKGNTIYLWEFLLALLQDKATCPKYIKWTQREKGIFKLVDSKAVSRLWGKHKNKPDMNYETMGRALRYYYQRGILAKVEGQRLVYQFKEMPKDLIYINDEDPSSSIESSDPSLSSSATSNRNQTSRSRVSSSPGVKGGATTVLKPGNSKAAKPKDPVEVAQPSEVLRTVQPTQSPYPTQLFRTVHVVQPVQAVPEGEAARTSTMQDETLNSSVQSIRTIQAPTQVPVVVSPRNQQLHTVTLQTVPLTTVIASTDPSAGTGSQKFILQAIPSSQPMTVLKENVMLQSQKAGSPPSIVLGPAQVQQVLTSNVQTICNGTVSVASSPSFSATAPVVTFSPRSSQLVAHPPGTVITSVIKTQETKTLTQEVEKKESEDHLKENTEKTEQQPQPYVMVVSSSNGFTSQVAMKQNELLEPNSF
# Summary of the method: as §1
# [5] = target: T4, EHF (Homo sapiens, UniProt Q9NZC4 1-300)
# T4 sequence: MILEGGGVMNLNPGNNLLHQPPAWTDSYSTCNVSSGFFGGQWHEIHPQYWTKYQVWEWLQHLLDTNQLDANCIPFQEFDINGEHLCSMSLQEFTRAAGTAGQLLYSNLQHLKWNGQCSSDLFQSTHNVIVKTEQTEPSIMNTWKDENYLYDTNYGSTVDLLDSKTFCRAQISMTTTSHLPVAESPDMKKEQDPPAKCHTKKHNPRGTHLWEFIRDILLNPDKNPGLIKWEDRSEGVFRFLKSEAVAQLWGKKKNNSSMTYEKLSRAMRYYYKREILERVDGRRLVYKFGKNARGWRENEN
# Summary of the method: as §1
# [6] = target: T5, SPIC (Homo sapiens, UniProt Q8N5J4 1-248)
# T5 sequence: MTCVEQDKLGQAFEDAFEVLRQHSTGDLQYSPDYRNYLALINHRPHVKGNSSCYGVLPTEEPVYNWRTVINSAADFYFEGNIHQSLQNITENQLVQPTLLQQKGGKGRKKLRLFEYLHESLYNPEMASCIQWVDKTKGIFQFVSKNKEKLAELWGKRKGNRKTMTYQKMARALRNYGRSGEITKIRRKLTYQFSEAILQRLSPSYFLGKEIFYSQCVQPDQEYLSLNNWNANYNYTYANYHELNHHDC
# Summary of the method: as §1
# [7] = target: ELF4 (Homo sapiens, UniProt Q99607 1-663)
# Sequence of ELF4 (Q99607 whole entry): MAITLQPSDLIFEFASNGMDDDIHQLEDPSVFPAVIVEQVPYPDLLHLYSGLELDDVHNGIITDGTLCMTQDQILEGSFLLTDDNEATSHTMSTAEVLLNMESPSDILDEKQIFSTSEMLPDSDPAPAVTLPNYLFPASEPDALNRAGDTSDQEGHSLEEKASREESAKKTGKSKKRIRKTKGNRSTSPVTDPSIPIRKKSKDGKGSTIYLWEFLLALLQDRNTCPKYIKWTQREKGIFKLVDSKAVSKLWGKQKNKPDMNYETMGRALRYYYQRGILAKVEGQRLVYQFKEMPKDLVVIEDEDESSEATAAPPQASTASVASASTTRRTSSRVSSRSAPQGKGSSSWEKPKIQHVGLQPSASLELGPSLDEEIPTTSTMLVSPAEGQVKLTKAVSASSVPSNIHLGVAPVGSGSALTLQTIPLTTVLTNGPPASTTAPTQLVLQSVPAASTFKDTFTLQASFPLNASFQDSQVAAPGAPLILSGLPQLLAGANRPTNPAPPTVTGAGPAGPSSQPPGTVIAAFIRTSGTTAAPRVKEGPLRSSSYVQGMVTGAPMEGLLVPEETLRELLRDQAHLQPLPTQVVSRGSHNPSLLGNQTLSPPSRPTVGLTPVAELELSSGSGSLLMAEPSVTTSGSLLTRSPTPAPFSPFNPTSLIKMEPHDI
# Summary of the method: as §1
# [8] = target: T6, ELK4 (Homo sapiens, UniProt P28324-2 1-405)
# T6 sequence: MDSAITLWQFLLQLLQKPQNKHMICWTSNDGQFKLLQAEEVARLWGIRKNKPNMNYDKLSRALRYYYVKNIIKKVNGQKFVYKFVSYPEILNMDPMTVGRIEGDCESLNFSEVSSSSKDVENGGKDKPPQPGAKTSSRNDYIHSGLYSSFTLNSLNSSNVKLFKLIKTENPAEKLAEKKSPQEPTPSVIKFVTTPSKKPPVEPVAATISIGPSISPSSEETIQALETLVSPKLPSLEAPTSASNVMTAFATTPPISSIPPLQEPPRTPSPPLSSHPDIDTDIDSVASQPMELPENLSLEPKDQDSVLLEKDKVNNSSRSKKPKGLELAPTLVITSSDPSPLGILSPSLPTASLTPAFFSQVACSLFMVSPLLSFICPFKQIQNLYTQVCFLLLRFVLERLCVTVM
# Summary of the method: as §1
# [9] = target: T7, ETV2 (Homo sapiens, UniProt O00321 1-342)
# T7 sequence: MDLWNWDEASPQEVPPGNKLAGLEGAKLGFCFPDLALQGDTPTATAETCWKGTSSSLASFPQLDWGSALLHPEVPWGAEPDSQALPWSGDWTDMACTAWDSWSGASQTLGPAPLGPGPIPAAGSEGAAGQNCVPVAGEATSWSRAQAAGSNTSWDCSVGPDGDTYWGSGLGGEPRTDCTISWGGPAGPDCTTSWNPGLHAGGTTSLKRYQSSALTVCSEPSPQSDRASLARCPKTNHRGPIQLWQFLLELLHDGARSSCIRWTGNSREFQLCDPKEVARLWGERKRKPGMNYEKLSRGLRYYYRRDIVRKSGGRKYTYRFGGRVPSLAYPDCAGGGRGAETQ
# Summary of the method: as §1
# [10] = target: T8, ELF3 (Homo sapiens, UniProt P78545 1-371)
# T8 sequence: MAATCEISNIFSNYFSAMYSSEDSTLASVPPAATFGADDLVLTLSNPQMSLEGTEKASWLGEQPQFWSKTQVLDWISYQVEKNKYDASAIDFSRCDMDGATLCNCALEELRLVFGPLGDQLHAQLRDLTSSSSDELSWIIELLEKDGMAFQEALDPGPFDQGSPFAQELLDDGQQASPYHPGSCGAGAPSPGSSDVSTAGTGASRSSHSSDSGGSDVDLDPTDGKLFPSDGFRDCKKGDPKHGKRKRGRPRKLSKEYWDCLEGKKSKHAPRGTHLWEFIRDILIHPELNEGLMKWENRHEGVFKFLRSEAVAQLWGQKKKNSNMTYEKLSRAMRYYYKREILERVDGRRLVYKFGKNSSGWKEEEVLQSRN
# Summary of the method: as §1
# [11] = target: ETV1 (Homo sapiens, UniProt P50549 1-477)
# Sequence of ETV1 (P50549 whole entry): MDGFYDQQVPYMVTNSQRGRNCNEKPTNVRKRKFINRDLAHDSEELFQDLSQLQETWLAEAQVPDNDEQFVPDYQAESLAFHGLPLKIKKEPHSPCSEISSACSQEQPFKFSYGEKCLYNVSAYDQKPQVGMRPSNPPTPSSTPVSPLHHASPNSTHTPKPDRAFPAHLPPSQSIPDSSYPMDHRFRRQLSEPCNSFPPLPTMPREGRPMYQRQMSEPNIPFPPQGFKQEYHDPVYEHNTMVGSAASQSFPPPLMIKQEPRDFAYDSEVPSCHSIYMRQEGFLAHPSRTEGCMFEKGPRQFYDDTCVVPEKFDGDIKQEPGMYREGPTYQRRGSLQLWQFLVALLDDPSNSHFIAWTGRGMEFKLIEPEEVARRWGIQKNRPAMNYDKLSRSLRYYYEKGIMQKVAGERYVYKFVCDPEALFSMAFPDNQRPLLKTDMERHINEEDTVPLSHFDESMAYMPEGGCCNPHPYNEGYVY
# Summary of the method: as §1
# [12] = target: T9, ETV3L (Homo sapiens, UniProt Q6ZN32 1-361)
# T9 sequence: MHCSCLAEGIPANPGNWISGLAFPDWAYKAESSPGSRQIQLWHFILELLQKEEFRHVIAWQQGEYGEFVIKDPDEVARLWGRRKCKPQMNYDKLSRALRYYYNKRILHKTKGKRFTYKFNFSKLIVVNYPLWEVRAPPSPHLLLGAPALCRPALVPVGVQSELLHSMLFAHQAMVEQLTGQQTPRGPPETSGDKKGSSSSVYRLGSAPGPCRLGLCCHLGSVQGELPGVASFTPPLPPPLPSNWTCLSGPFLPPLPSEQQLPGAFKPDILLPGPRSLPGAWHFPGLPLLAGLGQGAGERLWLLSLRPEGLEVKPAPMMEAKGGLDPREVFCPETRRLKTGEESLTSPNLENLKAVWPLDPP
# Summary of the method: as §1
# [13] = target: T10, ETS2 (Homo sapiens, UniProt P15036 1-469)
# T10 sequence: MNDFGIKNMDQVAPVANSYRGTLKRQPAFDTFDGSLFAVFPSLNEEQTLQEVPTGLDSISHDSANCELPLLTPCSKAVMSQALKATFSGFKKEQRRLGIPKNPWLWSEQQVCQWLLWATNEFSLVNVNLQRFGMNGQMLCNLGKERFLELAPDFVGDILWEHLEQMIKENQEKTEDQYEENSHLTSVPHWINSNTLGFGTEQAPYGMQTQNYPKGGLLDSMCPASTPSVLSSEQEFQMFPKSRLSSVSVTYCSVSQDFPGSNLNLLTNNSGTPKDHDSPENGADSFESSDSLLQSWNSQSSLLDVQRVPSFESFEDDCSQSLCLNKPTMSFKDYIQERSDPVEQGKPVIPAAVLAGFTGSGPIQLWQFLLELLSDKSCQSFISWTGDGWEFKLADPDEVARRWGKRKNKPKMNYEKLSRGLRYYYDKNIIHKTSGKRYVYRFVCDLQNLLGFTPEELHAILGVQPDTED
# Summary of the method: as §1
# [14] = target: T11, ETV3 (Homo sapiens, UniProt P41162-2 1-143)
# T11 sequence: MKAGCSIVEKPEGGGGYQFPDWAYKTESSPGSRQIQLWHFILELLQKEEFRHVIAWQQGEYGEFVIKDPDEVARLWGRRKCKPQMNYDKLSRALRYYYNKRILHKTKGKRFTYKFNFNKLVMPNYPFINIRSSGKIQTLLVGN
# Summary of the method: as §1
# [15] = target: ETV6 (Homo sapiens, UniProt P41212 1-452)
# Sequence of ETV6 (P41212 whole entry): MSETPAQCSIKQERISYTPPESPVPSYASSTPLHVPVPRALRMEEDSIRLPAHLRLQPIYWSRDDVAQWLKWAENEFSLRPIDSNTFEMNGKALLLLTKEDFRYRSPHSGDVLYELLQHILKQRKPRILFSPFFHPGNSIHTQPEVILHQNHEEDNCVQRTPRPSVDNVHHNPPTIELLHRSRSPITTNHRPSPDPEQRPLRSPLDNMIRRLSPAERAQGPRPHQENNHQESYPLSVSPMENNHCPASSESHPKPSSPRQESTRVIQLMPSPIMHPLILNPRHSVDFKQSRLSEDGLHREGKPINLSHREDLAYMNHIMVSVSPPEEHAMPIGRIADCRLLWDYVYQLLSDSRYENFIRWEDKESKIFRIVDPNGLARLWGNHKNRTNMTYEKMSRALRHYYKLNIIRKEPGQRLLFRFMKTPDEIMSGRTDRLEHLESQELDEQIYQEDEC
# Summary of the method: as §1
sequence,measurement,setting,value
CCCCAG,binding signal,[1],"1.07 fold enrichment (6-mer frequency, TF over GST control)"
same,binding signal,[2],"1 fold enrichment (6-mer frequency, TF over GST control)"
same,binding signal,[3],"1.05 fold enrichment (6-mer frequency, TF over GST control)"
same,binding signal,[4],"1.04 fold enrichment (6-mer frequency, TF over GST control)"
same,binding signal,[5],"1 fold enrichment (6-mer frequency, TF over GST control)"
same,binding signal,[6],"1.14 fold enrichment (6-mer frequency, TF over GST control)"
same,binding signal,[7],"1.04 fold enrichment (6-mer frequency, TF over GST control)"
same,binding signal,[8],"1.24 fold enrichment (6-mer frequency, TF over GST control)"
same,binding signal,[9],"1.04 fold enrichment (6-mer frequency, TF over GST control)"
same,binding signal,[10],"1.16 fold enrichment (6-mer frequency, TF over GST control)"
same,binding signal,[11],"1.11 fold enrichment (6-mer frequency, TF over GST control)"
same,binding signal,[12],"1.11 fold enrichment (6-mer frequency, TF over GST control)"
same,binding signal,[13],"1.04 fold enrichment (6-mer frequency, TF over GST control)"
same,binding signal,[14],"1.07 fold enrichment (6-mer frequency, TF over GST control)"
same,binding signal,[15],"1.03 fold enrichment (6-mer frequency, TF over GST control)"
